Bioassay records: PubChem, National Center for Advancing Translational Sciences (NCATS)
CHX counter = counter-screen hit for Shiga toxin inhibitors, cycloheximide; AID 2314; max response, %; hit rate 12% among 300,000; cell reporter, cycloheximide protein synthesis inhibition counterscreen; in the data active means max response mostly above about 13%, no sharp cut-off; inactive means mostly below about 14%; further: read at 38.3 µM for the half of the compounds with a filed dose; 0% is about no effect
Giardia FBPA inh = Giardia lamblia aldolase inhibition. purified Giardia FBPA. hit rate 0.71% among 290,000. Potency, µM (highest dose often 59.6 µM), for inactives: at the top dose activity, negative = inhibition, actives largely listed as inhibitors; further: potency means the concentration at half of the fitted maximal effect; on the % scale 0 is the no-effect control and ±100 the full control effect; nearly all actives have a fitted effect of over 55% in size
Target sequence (A8B2U2 whole entry, looked up): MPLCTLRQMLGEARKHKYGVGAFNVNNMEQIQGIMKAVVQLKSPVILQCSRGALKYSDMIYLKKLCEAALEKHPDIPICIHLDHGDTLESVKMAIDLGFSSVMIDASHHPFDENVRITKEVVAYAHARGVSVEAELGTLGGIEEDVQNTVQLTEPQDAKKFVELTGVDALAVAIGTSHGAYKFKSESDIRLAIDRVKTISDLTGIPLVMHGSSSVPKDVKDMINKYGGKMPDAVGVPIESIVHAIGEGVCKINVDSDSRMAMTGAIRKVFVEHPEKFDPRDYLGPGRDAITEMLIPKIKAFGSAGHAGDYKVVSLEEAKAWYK
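40 nM FBPA preincubated 10 min at RT with compound (up to 57.5 uM final), then substrate plus GAPDH/TPI/NAD/arsenate coupling and diaphorase/resazurin added. Fluorescence read after 20 min at RT, 525/598 nm.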
NS1 inh = influenza NS1 inhibition | Potency, µM (titrated, usually from 46.1 µM), for the others: at the highest dose activity, positive = more growth | hit rate 0.4% among 270,000 | AID 2326; calls by dose curve; further: potency means the concentration at half of the fitted maximal effect; actives are rising curves; nearly all actives have a fitted effect of over 50% in size
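S. cerevisiae expressing influenza A NS1, grown in glucose, washed, then diluted 1:100 into pH 6.0 -URA galactose medium with 23 nl compound. Growth recovery read as OD600; NS1-free strain serves as control.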
Shiga toxin inh = blocks Shiga toxin action in Vero cells | inhibition, % at 38.7 µM | hit rate 9.2% among 290,000 | Vero cells, Shiga toxin protein synthesis inhibition reporter; in the data active means inhibition mostly above about 28%, no sharp cut-off; inactive means mostly below about 43%; further: 0% is about no effect
Pf growth 96h = P. falciparum growth inhibition at 96 hour, primary screen for plastid delayed-death inhibitors; hit rate 6.9% among 320,000; AID 504834; P. falciparum luciferase reporter growth, 96 h; Potency, µM (series often up to 28.7 µM), for inactives: at the top dose activity change, negative = inhibition, hits mostly inhibitors; further: potency means the concentration at half of the fitted maximal effect; on the % scale 0 is the no-effect control and ±100 the full control effect
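P. falciparum expressing integrated firefly luciferase grown in erythrocytes (2% hematocrit, 0.05% parasitemia final) with compounds for 96 hours at 37 C, 5% CO2. Growth inhibition read as loss of luminescence after adding luciferase detection reagent.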
Pf growth 48h = inhibits P. falciparum growth in the first generation, 48 h | P. falciparum luciferase growth in erythrocytes, 48 h | Potency, µM (doses to about 28.7 µM), without a hit: at the top dose activity change, negative = inhibition, most hits filed as inhibitors | hit rate 5.9% among 310,000; further: potency means the concentration at half of the fitted maximal effect; on the % scale 0 is the no-effect control and ±100 the full control effect
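Compounds are pin-transferred into medium, infected erythrocytes (2% hematocrit, 0.1% parasitemia final) are added, and plates sit one parasite generation at 37 C in 5% CO2. Detection reagent is then added and luminescence measured.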
Active calls of the source: *; ? = inconclusive; · = no result shown; + = active, no number; [ ] = another dose, or the depositor's remark. Sampled rows, rich in hits. Any-hit rate of the full collection: about 21%. Unless noted, the call rests on the fitted dose curve; in most records, active means well fitted curve in the direction sought with a large enough effect; inconclusive means small, poorly fitted or top-dose-only effect, or another doubt; inactive means no such curve, though single readings can be large; an effect the other way counts as inactive or inconclusive.

SMILES | CHX counter | Giardia FBPA inh | NS1 inh | Shiga toxin inh | Pf growth 96h | Pf growth 48h
N#Cc1ccc(C(=O)Nc2cc(-c3ccccc3)nn2-c2ccccc2)cc1 | · | · | · | · | ? | 24%
CCn1c2ccccc2c2cc(NC(=O)c3cccc(OC)c3OC)ccc21 | 2 | -5% | ? | 16 | 4.1µM* | -15%
CCCCN1C(=O)C(=O)N(CC(=O)N2CCc3ccccc32)C1=O | · | · | · | · | -9% | -12%
N#CC1=C(N)Oc2c(ccc3ccccc23)C1c1cccs1 (stereo not drawn) | 23* | ? | -4% | 48* | 8.3µM* | ·
COc1ccc(-c2nnc(N(C)C(=O)c3cccnc3)s2)cc1 | 27* | -9% | -57% | 46 | · | 47%
COc1ccc(NC(=O)c2cccc(S(=O)(=O)N3CCOCC3)c2)cc1 | 7 | · | 1% | 29 | -20% | 8%
CN(C(=O)c1ccc2c(c1)OCO2)C1CCS(=O)(=O)C1 (stereo not drawn) | · | · | · | · | 20% | 9%
CC1=Nn2c(nnc2-c2cc(-c3ccccc3)n[nH]2)SC1 | 0 | -8% | 4% | 13 | ? | ?
Cc1cccc(NC(=S)NC2CC3CCCC(C2)N3Cc2cccs2)c1C (stereo not drawn) | -1 | -1% | -9% | -14 | 5.9µM* | ?
O=C(N/N=C/c1cccnc1)c1cccc(N2CCCC2=O)c1 | 27* | 3% | 0% | 35 | 40% | 25%
Cc1ccc(S(=O)(=O)NC(=O)OC23COCN2COC3)cc1 | · | · | -8% | · | · | ·
COCCCNC(=S)N/N=C/c1ccc(O)cc1 | 0 | -11% | 0% | 15 | 0% | 42%
O=C(NC1CCCCC1)C(c1ccccc1)N(Cc1ccc2c(c1)OCO2)C(=O)c1cnsn1 (stereo not drawn) | -3 | -1% | 5% | -4 | -61% | 9.3µM*
CC(C)(C)c1ccc2c(c1)OC(C(=O)N/N=C\c1ccc(-c3cccc(C(=O)O)c3)o1)CO2 (stereo not drawn) | 70* | 3% | -10% | 148* | 40% | 26%
CCOC(=O)Cc1csc(NS(=O)(=O)c2cccc([N+](=O)[O-])c2)n1 | -2 | -17% | 9% | · | -19% | -7%
COc1ccccc1Cc1nc(-c2ccncc2)no1 | 20* | 4% | -8% | 21 | -5% | 28%
COCCC(=O)N1CCC(Oc2ccc(C(=O)NC3CCOC(C)(C)C3)cc2)CC1 (stereo not drawn) | -2 | 2% | 4% | -5 | ? | 23%
CCCc1cc(=O)oc2c3c(cc(OCC(=O)NCc4ccccn4)c12)OC(C)(C)CC3 | -1 | ? | -34% | 1 | 15µM* | 12µM*
Cc1c(CN2CCN(CC(C)C)C(CCO)C2)[nH]c2ccc(Cl)cc12 (stereo not drawn) | -2 | 1% | 14% | 8 | 41% | -16%
O=C(O)CCCCCNC(=O)C(=O)C1C(=O)Nc2ccccc21 (stereo not drawn) | -3 | -25% | -2% | 29 | 2% | -2%
O=C(c1ccco1)N1CCN(C(=O)c2cc(-c3ccncc3)nc3ccc(Br)cc23)CC1 | · | · | -64% | · | · | ·
COc1cccc(C(=O)NNC(=O)c2cccnc2)c1 | 7 | 10% | -1% | -7 | 35% | 23%
CN(C(=S)Nc1ccc(Oc2ccccc2)cc1)C1CCCCC1 | 22* | -3% | 9% | -3 | 36% | 10%
COc1cc(OC)cc(OC(=O)C2CCN(C3=NS(=O)(=O)c4ccccc43)CC2)c1 | · | · | · | · | 4% | 23%
O=C(CCCOc1ccccc1)Nc1cccc([N+](=O)[O-])c1 | 21* | 4% | 0% | 82* | 14% | 21%
SMILES | CHX counter | Giardia FBPA inh | NS1 inh | Shiga toxin inh | Pf growth 96h | Pf growth 48h
C=CCc1cccc(C2NC(C(=O)O)CCC2C)c1 (stereo not drawn) | · | 1%[12.9 µM] | · | · | · | ·
O=C(NC(=S)Nc1ccc(CN2CCOCC2)cc1)c1ccc(-c2ccc(Br)cc2)o1 | -3 | 0% | 0% | 2 | ? | 13µM*
CSc1ccc(CN(C)Cc2cc(=O)oc3c(C)c(C)ccc23)cc1 | -4 | 4% | 1% | -6 | -16% | ?
Cc1csc(NC(=O)c2cc3c(s2)-c2ccccc2OC3)n1 | 59* | 1% | ? | + | 134% | ?
O=C(COc1ccccc1Cl)NCc1ccncc1 | 32* | 6% | -3% | 77 | 6% | -7%
COc1ccc(CC2(CO)CCN(S(=O)(=O)c3cccc4cccnc34)CC2)cc1 | 1 | 3% | 1% | 3 | 12µM* | -21%
CC(C)c1ccc(CN(C(=O)c2cc3ccccc3oc2=O)C2CCS(=O)(=O)C2)cc1 (stereo not drawn) | 15 | 0% | -2% | -1 | · | 3%
